Hits are enriched below; roughly 3.8% of the tested compounds scored in any of these assays.
Jurkat NFkB inh – inhibitors of induced NF-kB luciferase reporter, primary screen, TCR NF-kB activation inhibitor project, cell-based, luminescence, uHTS | Jurkat, PMA/ionomycin-induced NF-kB luciferase reporter | inhibition, % at 4 µM | actives 0.53% (n = 330,000) | AID 435003, 2010; in the data active means inhibition above about 50%
NTR1 ag – agonists of human NTR1, primary screen, imaging, U2OS cells, beta-arrestin-GFP, high content; NTR1-U2OS beta-arrestin-GFP spot imaging, agonist mode; activation, % at 20 µM; actives 0.17% (n = 330,000); AID 493036, 2011;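 active means activation at or above 40% of the spot to cytoplasm intensity ratio, with at least 20 cells analyzed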;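 further: 0% = DMSO without peptide and 100% = 100 nM NTR1 peptide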
Target sequence (P30989 whole entry, looked up): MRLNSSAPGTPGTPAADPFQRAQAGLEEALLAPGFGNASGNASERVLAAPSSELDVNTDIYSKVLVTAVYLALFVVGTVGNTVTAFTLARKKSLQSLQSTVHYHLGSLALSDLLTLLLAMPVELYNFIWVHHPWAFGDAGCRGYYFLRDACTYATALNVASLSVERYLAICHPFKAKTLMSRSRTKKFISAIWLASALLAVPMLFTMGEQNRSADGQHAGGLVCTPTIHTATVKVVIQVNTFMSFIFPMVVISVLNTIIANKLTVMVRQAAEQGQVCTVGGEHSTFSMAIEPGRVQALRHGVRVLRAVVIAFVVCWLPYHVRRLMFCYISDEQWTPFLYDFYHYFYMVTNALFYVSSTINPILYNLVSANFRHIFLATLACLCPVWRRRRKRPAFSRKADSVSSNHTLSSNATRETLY
697 NFkB inh – inhibitors of PMA/ionomycin-induced NF-kB reporter, 697 cells, primary screen, B-cell NF-kB inhibitor project, cell-based, luminescence, uHTS; 697 B-cell NF-kB luciferase reporter, 16 h; inhibition, % at 4 µM; actives 0.33% (n = 330,000); AID 435022, 2010; in the data active means inhibition above about 35%
Bfl-1 A1 inh – caspase 3/7 activation in MEF A1-2A-BIM cells, primary screen, A1 inhibitor project, cell-based, luminescence, HTS. Caspase-Glo 3/7 luminescence, 3 h; percent of clofoctol response, vehicle zero. caspase activation, % (no concentration beside the values). actives 0.066% (n = 330,000). AID 2462, 2010;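 active means over half of replicate activation scores above 10%, or exactly half above 10 with the replicate mean above 10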
Beta apoptosis – inhibitors of cytokine-induced beta cell apoptosis, primary screen, luminescence | INS-1E cytokine-induced death, ATP luminescence, 48 h; percent of positive-control rescue, neutral wells zero | protection from apoptosis, % (test concentration not listed) | actives 0.8% (n = 300,000);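 active means Every replicate reaches about 75%, or at least half do and their mean reaches it too, limit read from the data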;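 further: 0% = cytokine-treated negative control wells and 100% = positive control rescue; higher means more ATP so stronger rescue from cytokine killing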
Mdm2-MdmX inh – inhibitors of human Mdm2-MdmX association, primary screen, cell-based, luminescence, split luciferase, SaOS-2, uHTS; Protein Mdm4 (Homo sapiens) + E3 ubiquitin-protein ligase Mdm2 (Homo sapiens), …; SaOS-2 split-luciferase Mdm2/MdmX complementation; inhibition, % at 8 µM; actives 3% (n = 330,000);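 active means inhibition of at least 50% at 8 µM in the primary screen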
Jurkat NFkB conf – PMA/ionomycin-induced NF-kB reporter inhibitors, Jurkat retest, confirmation, T-cell NF-kB inhibitor project, cell-based, luminescence, single concentration; AID 435020, 2010; shares compounds with Jurkat NFkB inh; inhibition, % at 4 µM; Jurkat NF-kB luciferase, 16 h; actives 27% (n = 2,700);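 active means inhibition reaching about 45% at 4 µM in either replicate, limit read from the data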;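 further: plate controls were PMA/ionomycin stimulated DMSO wells for no effect and unstimulated DMSO wells for full effect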
697 NFkB conf – PMA/ionomycin-induced NF-kB reporter inhibitors, 697 retest, confirmation, B-cell NF-kB inhibitor project, cell-based, luminescence, single concentration. shares compounds with 697 NFkB inh. 697 B-cell NF-kB luciferase, 16 h. inhibition, % at 4 µM. actives 35% (n = 2,000); in the data active means inhibition mostly above about 28%, no sharp cut-off; inactive means mostly below about 22%
Mdm2-MdmX conf – Mdm2-MdmX complex disruptors, retested hits, confirmation, luminescence, single concentration. shares compounds with Mdm2-MdmX inh. Mdm2-MdmX binding, luminescent assay. inhibition, % at 8 µM. actives 55% (n = 10,000); in the data active means inhibition above about 40%
FLuc counter – full-length luciferase signal inhibition, confirmation, counter-screen for Mdm2/MdmX interaction inhibitor project, cell-based, single concentration, SaOS-2. shares compounds with Mdm2-MdmX inh. SaOS-2 full-length luciferase counterscreen, luminescence. inhibition, % at 8 µM. actives 77% (n = 6,200). AID 504607, 2011;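 active means mean inhibition at 8 µM reaching about 37%, which flags the compound as non-specific, limit read from the data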;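 further: p53-null SaOS-2 cells with luciferase driven by a doxycycline-inducible promoter; compound on cells about two nights before reading with doxycycline added after day one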
NTR1 ag confirm – NTR1 agonists, single-dose retest, confirmation, imaging, U2OS cells, beta-arrestin-GFP, single concentration. shares compounds with NTR1 ag. NTR1-U2OS beta-arrestin-GFP translocation imaging. activation, % at 20 µM. actives 38% (n = 480);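 active means mean activation at 20 µM of at least 40%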;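 further: 0% = DMSO without peptide and 100% = 100 nM NTR1 peptide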
* marks the source's active call; other numbers are inactive results; i = inactive; nt = no result shown.

SMILES	Jurkat NFkB inh	NTR1 ag	697 NFkB inh	Bfl-1 A1 inh	Beta apoptosis	Mdm2-MdmX inh	Jurkat NFkB conf	Mdm2-MdmX conf	FLuc counter	others
CC1=C(C(=O)OCc2ccc3c(c2)OCO3)C(c2ccc(F)cc2)NC(=O)N1 (stereo not given)	59.3*	0.2	-36.6	0.7	-7.3	91.0*	33.6	92.1*	48.7*
CCOc1ccc(NC(=O)CN(C)C(=O)CSC(C)C(=O)Nc2cc(C)on2)cc1OCC (stereo not given)	-7.5	-0.2	-12.0	0.2	-1.6	-3.9	nt	nt	nt
Cc1ccc(N/C=C/C(=O)c2cccs2)cc1C	-187.6	1.3	-259.5	-0.7	-10.5	-42.4	-128.1	nt	nt	697 NFkB conf=-158.8
Cc1cc(NC(=O)c2cc(-c3ccncc3)nc3c(C)cccc23)no1	51.6*	3.9	-26.2	0.2	13.3	61.4*	23.1	49.1*	53.4*
O=C(CSc1ccccc1)Nc1ccc2c(c1)OCCO2	-166.9	-0.7	-16.8	-0.3	nt	-47.4	-80.8	nt	nt
O=C1CN(S(=O)(=O)c2cc(Cl)ccc2Cl)c2ccccc2N1	3.2	1.8	10.8	-0.1	-0.3	16.1	nt	nt	nt
COc1ccc(C(=O)N/N=C(\C)c2ccccn2)cc1OC	96.3*	1.6	-49.8	-1.4	98.4*	98.5*	16.3	14.8	nt
COc1ccc(-c2sc3cc4c(cc3c2C#Cc2cncn2C)OCO4)cc1	9.7	3.6	-21.7	-0.6	-3.4	-8.6	nt	nt	nt
COc1ccc(-c2cn3c4c(sc3n2)CCCC4)cc1	-191.0	4.3	-292.2	-3.5	-0.3	-84.8	-130.4	nt	nt	697 NFkB conf=-346.5
C(=N\Nc1nc2ccccc2s1)/c1ccccn1	84.3*	2.4	21.5	-7.8	nt	94.4*	73.4*	95.5*	48.1*
O=C(c1ccc(F)cc1Cl)N1CCN(CCc2ccccc2)CC1	-7.2	1.8	-1.7	0.8	2.6	-13.1	nt	nt	nt
O=C(Nc1nc(-c2ccccc2)cs1)c1ccc(N2CCOCC2)c([N+](=O)[O-])c1	52.2*	69.8*	11.9	-0.8	5.0	54.5*	57.1*	52.0*	56.1*	NTR1 ag confirm=36.7
O=C(Nc1ccc([N+](=O)[O-])cc1)C(=O)Nc1cccc(C(=O)O)c1	56.0*	2.8	46.2*	-8.1	27.4	63.8*	66.9*	67.2*	31.0	697 NFkB conf=22.6*
CC12CCC3C(CCC4N(CCO)CCC34C)C1CCC2O (stereo not given)	-3.9	0.6	0.9	2.0	2.5	0.7	nt	nt	nt
CC(=O)n1cc(N(C(=O)CCl)c2ccccc2)c2ccccc21	72.2*	15.6	-46.5	1.9	-23.9	96.6*	11.2	100.1*	51.5*
CCOC(=O)N=Nc1c2ccccc2c2nc3no[nH]c3nc12	59.7*	8.9	32.6	nt	nt	100.3*	98.3*	100.1*	0.9
CC(=O)NC(=S)Nc1ccc(NC(=O)c2cccs2)cc1	-16.3	2.5	-14.4	-1.4	-0.3	1.8	nt	nt	nt
Cc1ccc(Nc2nc(N)c3ccccc3n2)cc1C	-165.6	0.3	-248.0	-9.5	36.7	-216.3	-119.7	nt	nt
Cc1ccn2c(C(=O)c3ccc(Cl)cc3)cnc2c1	-147.2	-3.5	-259.4	0.9	4.1	3.0	nt	nt	nt	697 NFkB conf=-145.4
Cc1sc2nc(CSCC(=O)N(CCC#N)c3ccccc3F)[nH]c(=O)c2c1C	-3.9	-0.1	17.7	nt	nt	12.7	nt	nt	nt
CCCc1cc(C(=O)Nc2ccc(CC)cc2)no1	-176.5	-0.6	-135.7	-1.7	-3.5	-93.6	-90.5	nt	nt
CC1=C(C(=O)OCc2ccc3c(c2)OCO3)C(c2ccc(Cl)cc2)NC(=O)N1 (stereo not given)	71.0*	3.8	-17.7	nt	nt	84.3*	63.7*	91.5*	51.2*
Cc1ccc(NC(=O)c2nc[nH]c2C(=O)NCCCCNC(=O)c2[nH]cnc2C(=O)Nc2ccc(C)cc2)cc1	50.1*	20.0	25.4	0.5	14.6	79.6*	17.4	21.0	nt
COC(=O)c1sccc1N/N=C/c1cccc(OC)c1O	-190.5	7.5	-299.1	-8.6	5.6	-75.2	-80.7	nt	nt	697 NFkB conf=-231.9
CCC(=O)Nc1c2c(nn1-c1ccc(C)cc1)CS(=O)(=O)C2	-7.4	1.4	19.4	1.2	-8.0	-2.2	nt	nt	nt
SMILES	Jurkat NFkB inh	NTR1 ag	697 NFkB inh	Bfl-1 A1 inh	Beta apoptosis	Mdm2-MdmX inh	Jurkat NFkB conf	Mdm2-MdmX conf	FLuc counter	others
CCOc1ccc(Br)cc1/C(C)=N\NC1=NCCN1	70.3*	3.9	-27.9	-0.2	27.8	69.5*	26.1	54.8*	56.5*
COCCn1c(SCC(=O)Nc2ccc(F)cc2)nc2c([nH]c3ccccc32)c1=O	2.9	0.6	-44.7	1.2	nt	2.1	nt	nt	nt
COc1ccccc1C1=NOC(COc2ccc3c(C)cc(=O)oc3c2)C1 (stereo not given)	67.0*	6.6	-3.7	1.8	19.8	58.3*	39.2	57.6*	88.2*
CN(C)c1ccc(C(=O)N2CCN(C(=O)C3CCCO3)CC2)cc1 (stereo not given)	11.5	0.0	23.0	-0.2	-5.1	10.1	nt	nt	nt
CCOCCCNC(=S)N1CCC(C(=O)c2ccc(C)cc2)CC1	0.7	-0.6	-8.9	-0.3	nt	-8.7	nt	nt	nt
O=C(NCc1ccccc1)C(c1ccncc1)N(C(=O)c1csnn1)c1cccc(F)c1 (stereo not given)	1.6	0.0	8.1	-0.1	-7.2	-21.8	nt	nt	nt
O=C(Cc1nc(=O)c2ccccc2s1)Nc1ccccc1	-208.2	0.1	-317.9	-7.9	11.7	-129.0	-147.8	nt	nt	697 NFkB conf=-255.9
COc1ccc(N/C=C2\CCc3ccccc3C2=O)cc1	-196.6	1.3	-290.1	0.4	19.4	-37.4	14.4	nt	nt	697 NFkB conf=-9.3

High-throughput results deposited in PubChem by several laboratories.
